Among the test systems are NCI-H23 lung; NCI-H226 lung; NCI-H322M lung; HOP-62 NSCLC; NCI-H460 lung; HOP-92 NSCLC; NCI-H522 lung; A549/ATCC NSCLC; 786-0 renal; COLO 205 colon; DU-145 prostate; K-562 leukemia; MALME-3M melanoma; MDA-MB-231 breast; RXF 393 renal; SF-268 CNS; SF-295 CNS; SF-539 CNS; UACC-257 melanoma; M14 melanoma.
Assay in all cases: NCI-60 one-dose screen, 48 h (100 = growth as untreated, 0 = no growth, -100 = all killed)
Details in all cases: 10 µM unless noted

SMILES strings stand for the structures. This is part of a sample that, as a whole, favours compounds with a hit. Of some 83,000 tested, about 20% had one in any assay.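 How to read the values: 0–100, growth inhibition (40 = 60% inhibited); 0, no net growth; -100 to 0, cell death (-40 = 40% of starting cells died; -100 = all dead).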 Unmarked numbers belong to inactive results. Active and inactive are the calls of the source. Rule for the calls: active = growth percent below 10; inactive = the rest.

Here are results for seven compounds from PubChem BioAssay (NCI).

In the case of `CCN1CCC[C@H]1c1cc(O)c2c(c1OC)C[C@H]1C[C@H]3[C@H](N)C(=O)C(C(N)=O)=C(O)[C@@]3(O)C(=O)C1=C2O`, the growth was -16.7% (active) in the test with NCI-H23 lung; 1.47% (active) with NCI-H226 lung; -2.43% (active) in the test with NCI-H322M lung; -12% (active) with HOP-62 NSCLC; 2.84% (active) in the test with NCI-H460 lung; -3.43% (active) in the test on HOP-92 NSCLC. Also, the growth in the test with NCI-H522 lung is -21.4% (active); in the test on A549/ATCC NSCLC it was 6.12% (active); in the test with 786-0 renal, 3.89% (active); in the test on COLO 205 colon it was -18.7% (active); in the test with DU-145 prostate, 1.87% (active); with K-562 leukemia it was 3.76% (active). Further, the growth is -16.5% (active) with MALME-3M melanoma; -6.79% (active) in the test on MDA-MB-231 breast; -40.4% (active) in the test with RXF 393 renal; 2.64% (active) in the test on SF-268 CNS; 0.93% (active) in the test on SF-295 CNS; -21% (active) with SF-539 CNS. Besides, the figures for the growth in the test with UACC-257 melanoma and with M14 melanoma were -14.1% (active) and -38.8% (active), respectively.

For `C=CCn1c(SCC(=O)Nc2ccc(C(=O)/C=C/c3ccc(Cl)cc3)cc2)nnc1-c1cc(OC)c(OC)c(OC)c1`, the growth in the test on NCI-H23 lung was 92.9%; in the test on NCI-H226 lung, 79.6%; in the test on NCI-H322M lung it was 101%; in the test with HOP-62 NSCLC, 98.3%; with NCI-H460 lung it was 99.6%; with HOP-92 NSCLC, 89.2%. The growth is 76.3% in the test on NCI-H522 lung; 85.6% in the test on A549/ATCC NSCLC; 81% in the test with 786-0 renal; 110% with COLO 205 colon; 100% in the test on DU-145 prostate; 83.8% in the test with K-562 leukemia. The growth was 115% in the test on MALME-3M melanoma; 80.5% in the test on MDA-MB-231 breast; 90.8% in the test with RXF 393 renal; 87.8% in the test on SF-268 CNS; 94.3% in the test with SF-295 CNS; 96.4% in the test on SF-539 CNS. Also, the values for the growth with UACC-257 melanoma and in the test on M14 melanoma were 95.8% and 93.9%, respectively.

`Nc1ccc(C(=O)Nc2cccc(C(=O)Nc3ccc4c(O)c(N=Nc5ccc(N=Nc6ccc(S(=O)(=O)O)cc6)cc5)c(S(=O)(=O)O)cc4c3)c2)cc1`: the growth in the test with NCI-H23 lung was 96.8%; with NCI-H226 lung, 111%; with NCI-H322M lung, 101%; in the test with HOP-62 NSCLC, 98.5%; in the test on NCI-H460 lung it was 105%; in the test on HOP-92 NSCLC it was 108%. Also, the growth was 92.3% with NCI-H522 lung; 102% with A549/ATCC NSCLC; 103% with 786-0 renal; 114% in the test on COLO 205 colon; 107% with DU-145 prostate; 88.1% in the test on K-562 leukemia. Besides, the growth is 93.8% in the test with MALME-3M melanoma; 101% in the test with MDA-MB-231 breast; 109% in the test on RXF 393 renal; 102% with SF-268 CNS; 104% with SF-295 CNS; 102% in the test with SF-539 CNS. The results for the growth in the test on UACC-257 melanoma and in the test with M14 melanoma were 111% and 97.3%, respectively.

In the case of `CCOC(=O)c1ccc(Nc2ncnc3ccc(NC(=O)c4ccccc4)cc23)cc1`, the growth with NCI-H23 lung is 83.7%; in the test with NCI-H226 lung, 78.2%; in the test on NCI-H322M lung, 95.6%; in the test on HOP-62 NSCLC, 98.8%; in the test on NCI-H460 lung it was 95.5%; with HOP-92 NSCLC it was 86.4%. In addition, the growth in the test with NCI-H522 lung is 73.3%; with A549/ATCC NSCLC, 91.5%; with 786-0 renal it was 86.8%; in the test with COLO 205 colon, 104%; in the test on DU-145 prostate it was 105%; with K-562 leukemia, 71.9%. Moreover, the growth was 109% in the test with MALME-3M melanoma; 98.2% in the test on MDA-MB-231 breast; 80.7% in the test on RXF 393 renal; 91.3% in the test with SF-268 CNS; 95.3% with SF-295 CNS; 101% in the test on SF-539 CNS. In addition, the growth was 103% with UACC-257 melanoma and 93.8% in the test on M14 melanoma.

`C(=C\c1cn(-c2ccccc2)nc1-c1ccccc1)/c1nnc(-c2c[nH]c3ccccc23)o1`: the growth in the test with NCI-H23 lung is 51%; in the test with NCI-H226 lung, 57.3%; in the test with NCI-H322M lung, 80.3%; in the test on HOP-62 NSCLC, 38.9%; in the test with NCI-H460 lung it was 14.1%; in the test with HOP-92 NSCLC, 60.2%. In addition, the growth in the test on NCI-H522 lung was 61.5%; in the test on A549/ATCC NSCLC it was 46.7%; in the test on 786-0 renal, 40.6%; in the test on COLO 205 colon, 31.8%; with DU-145 prostate, 27%; in the test on K-562 leukemia it was 61.5%. In addition, the growth is 7.81% (active) in the test on MALME-3M melanoma; 9.62% (active) with MDA-MB-231 breast; 53.5% with RXF 393 renal; 40.9% in the test with SF-268 CNS; 29.8% in the test on SF-295 CNS; 59.2% in the test on SF-539 CNS. Moreover, the growth in the test on UACC-257 melanoma is 107%; in the test on M14 melanoma, 45.5%.

Turning to `CCCCN(CCCC)CC(CN(CC)CC)OC(=O)Nc1ccccc1` (stereo not given), the growth was 72.2% with NCI-H23 lung; 103% in the test with NCI-H226 lung; 85% with NCI-H322M lung; 75.4% in the test with HOP-62 NSCLC; 105% with NCI-H460 lung; 75% in the test with HOP-92 NSCLC. For the same compound, the growth is 74.7% with NCI-H522 lung; 92.9% in the test on A549/ATCC NSCLC; 83% in the test with 786-0 renal; 79.6% in the test on COLO 205 colon; 99.9% in the test with DU-145 prostate; 76% in the test with K-562 leukemia. The growth with MALME-3M melanoma is 90.3%; in the test with MDA-MB-231 breast, 69.7%; in the test on RXF 393 renal, 95.1%; in the test on SF-268 CNS, 94.9%; in the test with SF-295 CNS it was 77.5%; in the test on SF-539 CNS, 94.4%. Further, the growth is 111% in the test on UACC-257 melanoma and 80.9% with M14 melanoma.

Regarding `C=C(C)[C@@H]1CC[C@]2(C(=O)N=C=S)CC[C@]3(C)[C@H](CC[C@@H]4[C@@]5(C)CCC(=O)C(C)(C)[C@@H]5CC[C@]43C)[C@@H]12`, the growth in the test with NCI-H23 lung is 32.9%; with NCI-H226 lung, 48.8%; in the test on NCI-H322M lung, 42.8%; with HOP-62 NSCLC, 30.1%; in the test with NCI-H460 lung it was 6.85% (active); in the test on HOP-92 NSCLC, 18.2%. In addition, the growth in the test with NCI-H522 lung was 15.3%; with A549/ATCC NSCLC, 26.2%; with 786-0 renal it was 37.2%; in the test on COLO 205 colon, -19.1% (active); in the test on DU-145 prostate, 33.5%; in the test with K-562 leukemia, 18.8%. The growth with MALME-3M melanoma is 40.7%; in the test with MDA-MB-231 breast, 18%; in the test with RXF 393 renal it was 50.6%; in the test with SF-268 CNS, 36.5%; in the test on SF-295 CNS it was 36%; in the test on SF-539 CNS, 31.8%. In addition, the results for the growth with UACC-257 melanoma and in the test on M14 melanoma were 54.7% and 39.3%, respectively.
